The text below walks through data of PubChem BioAssay AID1645860 (Buhrlage Lab, Dana-Farber Cancer Institute and Novartis …, 2021).

Structures are written as SMILES. Screen size: about 47,000 compounds; about 2,500 (5.3%) were called active. This excerpt belongs to a sample that is enriched for actives. A number with no mark means an inactive call. Rule as the data show it: active = inhibition above about 30%; inactive = the rest.

Sequence of Ubiquitin carboxyl-terminal hydrolase 30 (Homo sapiens) (Q70CQ3 whole entry, looked up): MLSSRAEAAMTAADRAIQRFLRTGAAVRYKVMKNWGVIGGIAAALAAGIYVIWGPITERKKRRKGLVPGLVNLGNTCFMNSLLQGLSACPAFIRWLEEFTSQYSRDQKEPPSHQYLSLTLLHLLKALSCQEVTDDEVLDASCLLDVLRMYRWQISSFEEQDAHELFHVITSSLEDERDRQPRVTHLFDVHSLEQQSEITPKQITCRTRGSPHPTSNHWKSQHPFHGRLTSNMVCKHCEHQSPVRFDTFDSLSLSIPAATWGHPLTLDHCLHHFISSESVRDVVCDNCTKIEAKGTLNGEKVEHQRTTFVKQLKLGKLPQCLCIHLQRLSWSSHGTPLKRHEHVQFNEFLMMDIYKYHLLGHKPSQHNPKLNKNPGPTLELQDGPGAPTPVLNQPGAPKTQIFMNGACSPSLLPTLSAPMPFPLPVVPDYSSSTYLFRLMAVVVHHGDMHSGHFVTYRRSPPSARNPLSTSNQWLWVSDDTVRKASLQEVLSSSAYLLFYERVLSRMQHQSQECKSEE

The test has as its target Ubiquitin carboxyl-terminal hydrolase 30 (Homo sapiens) (UniProt Q70CQ3). Put plainly: inhibitors of human USP30 deubiquitinase (AID 1645860). Conditions: purified USP30, Ub-rhodamine cleavage fluorescence; at 25 µM; stronger effect = higher value.
For `CSCc1c(C)noc1-c1cc(C)on1`, the inhibition is 8.31%.

In the case of `CN(CCc1ccccc1)c1nccc(N2CCN(C(=O)c3csc(-c4cccnc4)n3)CC2)n1`, the inhibition was 51.1% (active).

For the compound `Cc1c(OCc2ccccc2)noc1C1CCN(CC(N)=O)CC1`, the inhibition is 6.2%.

Take `O=C(O)CCNC(=O)/C(=C/c1ccc(Cl)cc1)NC(=O)c1ccco1`: the inhibition is -2.38%.

Take `COc1ccc(N2C(=O)N(Cc3ccccc3)S(=O)(=O)c3cccnc32)cc1`: the inhibition is 13.9%.

Turning to `O=C(c1ccccc1Cl)N1CCc2c([nH]c3ccccc23)C1c1ccc2c(c1)OCO2` (configuration not stated), the inhibition is -14.6%.

As for `Cc1nnc(OCC(=O)Nc2ccc(OC(F)(F)F)cc2)c2ccccc12`, the inhibition is 64.8% (active).

Take `Cc1cccc(N2CC(C)Cn3c2nc2c3c(=O)n(CC(=O)OCc3ccccc3)c(=O)n2C)c1` (configuration not stated): the inhibition is -36.6%.

As for `Cc1nc2nc(NCc3ccccc3)[nH]n2c(=O)c1CCC(=O)N1CCC(C)CC1`, the inhibition is 0.108%.

Turning to `O=C(Nc1ccccc1F)C1CCCN(c2nnc3ccccn23)C1` (configuration not stated), the inhibition was 8.96%.

`Cc1ccc(Nc2nc(O)c(CC(=O)Nc3ccc(C(C)C)cc3)s2)cc1C`: the inhibition was 0.202%.

Consider `O=S(=O)(Nc1ccccc1Cc1ccccc1)c1ccccc1F`, for which the inhibition was 16.2%.

As to `CN(CCc1ccccn1)CC(=O)N1CCc2ccccc21`, the inhibition was -0.887%.

Turning to `O=C(COc1ccc2oc3c(c2c1)CCCC3)Nc1ccccn1`, the inhibition is 48.3% (active).

With `CC1CCN(C(=O)CSc2ccc3nnc(-c4cccc(F)c4)n3n2)CC1`, the inhibition was -0.05%.

In the case of `COc1ccc(Cc2noc(C3(c4ccc(Cl)cc4)CCOCC3)n2)cc1`, the inhibition was -0.175%.

Take `O=C(Nc1ccc2cn[nH]c2c1)c1cnn(-c2ccccc2)n1`: the inhibition is -23.9%.

Take `O=C(c1cccnc1)N1CCN(c2cc(-c3ccccc3)[nH]n2)CC1`: the inhibition is 12.7%.

Regarding `COc1ccc2ncc(S(=O)(=O)c3ccccc3)c(N3CCN(c4cccc(C)c4C)CC3)c2c1`, the inhibition was -1.48%.

For the compound `Cc1cc2oc(C(=O)Nc3ccc4c(c3)NC(=O)CO4)c(C)c2cc1Cl`, the inhibition is 19.5%.

As for `CC(C)Cc1cc(-c2nn3c(-c4ccccc4Cl)nnc3s2)n[nH]1`, the inhibition is 40.6% (active).

Consider `c1cc(CNCc2ccc3c(c2)OCO3)ccn1`, for which the inhibition is 0.888%.

For the compound `Cc1ccc(-c2nc(C(=O)N3CCN(c4ccccn4)CC3)cs2)n1C`, the inhibition is -26.2%.

As to `CSc1ncccc1C(=O)Nc1ccnn1C(C)c1ccncc1` (configuration not stated), the inhibition was -23%.

Consider `COc1ccc(C(=O)CSc2nnc(CC(=O)Nc3ccc(C)cc3)n2C)cc1OC`, for which the inhibition was 9.07%.

In the case of `CC1=C(c2ccc(C)cc2)S(=O)(=O)NC1=NCc1cccc(Br)c1`, the inhibition was 3.77%.

Consider `N#Cc1ccccc1Cn1c(=O)n(CCCC(=O)NCc2ccc(F)cc2)c(=O)c2ccccc21`, for which the inhibition was 20.9%.

As to `O=c1c2ccccc2c(-c2nc(-c3ccncc3)no2)cn1-c1ccc(F)cc1`, the inhibition is 44.8% (active).

For the compound `Cc1cnc(C(=O)N2CCC3(CC2)CC(OCC2CC2)CO3)cn1` (configuration not stated), the inhibition was -3.6%.

Take `Cc1ccc(C(=O)N2CCC3(CC2)CCN(c2cnn(C)c2)C3=O)cc1`: the inhibition is 17.1%.

As for `COc1cc(NC(=O)c2noc3c2CCc2sccc2-3)cc(OC)c1`, the inhibition was 8.21%.

`O=C(C1CCCN(S(=O)(=O)c2ccc(Cl)cc2)C1)N1CCOCC1` (configuration not stated): the inhibition was 25.3%.

As to `COCCN1C(=O)CCc2cc(NS(=O)(=O)c3cc(C)cc(C)c3)ccc21`, the inhibition is -16.1%.

Consider `Cc1cccc(S(=O)(=O)NCCc2cn(C)c3ncccc23)c1`, for which the inhibition is -9.95%.

Consider `Cc1nc(C2CCN(C(=O)C(C)(C)C)CC2)cc(N2CC3(CCOCC3)OC2=O)n1`, for which the inhibition was 6.69%.

On to `Cc1noc(-c2cccn2Cc2ccc(F)cc2)n1`, for which the inhibition is -50.7%.

With `CSc1ncnc2c1sc1nc(-c3ccccc3)c3c(c12)CC(C)(C)OC3`, the inhibition was 9.17%.

Consider `COc1ccc(-c2cc(C(F)F)n3ncc(C(=O)N(C)Cc4c(C)nn(C)c4C)c3n2)cc1`, for which the inhibition is -14.7%.

For the compound `O=C(NCC(c1ccco1)N1CCCCC1)c1ccccc1Cl` (configuration not stated), the inhibition was -6.05%.

`COc1cccc(-c2nnc(-c3ccc(-n4ccnc4)nc3)o2)c1`: the inhibition is -12.7%.

Regarding `Cc1ccc(CNC(=O)CC(c2ccccc2)c2ccccc2)cc1`, the inhibition was 34.5% (active).

For `COc1cc(Cl)ccc1-c1nc(-c2cccc(C(=O)N3CCCC3)c2)no1`, the inhibition was 16.1%.

In the case of `COc1ccc(CN[C@H]2[C@H](O)[C@H](O)C[C@@H]2c2ccccc2)cn1`, the inhibition is -17.6%.

In the case of `O=C(CSc1ncnc2c1nnn2-c1ccc(F)cc1)N1CCc2ccccc21`, the inhibition was 3.49%.

`COCCNc1nn2c(-c3ccc4ccccc4c3)cnc2s1`: the inhibition was 30.2% (active).

On to `COc1ccc(CN=C2NS(=O)(=O)C(c3ccc(F)cc3)=C2C)cc1OC`, for which the inhibition is 37% (active).

As to `Cc1nc(Nc2ccc(NC(=O)c3ccco3)cc2)cc(N2CCCCC2)n1`, the inhibition is -38.5%.

With `CCc1cnc(N2CC[C@@H]3CN(CCC(C)C)S(=O)(=O)[C@@H]3CC2)nc1`, the inhibition is 27.9%.

On to `O=C(Cc1cccc2ccccc12)Nc1nc2ccc(F)cc2s1`, for which the inhibition was 53.9% (active).

For `O=C1Nc2cc(C(=O)N3CCC4(CC3)OCCO4)ccc2N2C(=O)CCC12` (configuration not stated), the inhibition is 1.12%.

`Cc1ccc(Nc2nc(NCC(=O)Nc3cc(C)ccc3C)nc(Nc3ccc(C)cc3)n2)cc1`: the inhibition is -44%.

On to `Cc1ccc(CNC(=O)c2ccc(-c3cncnc3)nc2)cc1C`, for which the inhibition is -42.8%.
